About 83,000 compounds went through this panel and 20% of them were active in at least one assay; those are over-represented in the sample as a whole.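 Step 1: grow cells in 96-well plates. Step 2: add test compound at a single concentration. Step 3: incubate 48 h. Step 4: record percent growth.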 Unmarked numbers belong to inactive results. Activity calls are given as the source filed them. How the source made its calls: active means growth percent below 10; inactive means the rest.

What all share (test): NCI-60 one-dose screen, 48 h (100 = growth as untreated, 0 = no growth, -100 = all killed)
Holding throughout (conditions): 10 µM

Assay [1] has as its system DU-145 prostate.
In assay [2] the test system is K-562 leukemia.
Assay [3] has as its system MALME-3M melanoma.
The subject of assay [4] is MDA-MB-231 breast.
In assay [5] the test system is RXF 393 renal.
The subject of assay [6] is SF-268 CNS.
The test system of assay [7] is SF-295 CNS.
The subject of assay [8] is SF-539 CNS.
Assay [9] deals with UACC-257 melanoma.
For assay [10], the system named is M14 melanoma.

As to `CN(C)C(C)(C)CC(C)(C)C`, the growth in assay [1] is 99.5%; in assay [2] it was 96.5%; in [3], 94.2%; in [4] it was 101%; in [5] it was 103%; in assay [6], 103%. The growth was 104% in assay [7], 94.1% in assay [8], 117% in assay [9] and 105% in assay [10].
`O=C(O)COCC(=O)O`: the growth in assay [1] was 103%; in assay [2], 116%; in assay [3], 83.6%; in assay [4], 106%; in assay [5], 102%; in assay [6], 92.6%. Besides, the growth is 89.7% in [7], 104% in assay [8], 87.9% in assay [9] and 111% in assay [10].
Consider `COc1cc(/C=C(\C#N)C(=O)c2ccccc2)ccc1OCc1ccccc1`, for which the growth was 102% in assay [1]; 120% in [2]; 86.1% in assay [3]; 94.6% in assay [4]; 100% in [5]; 93.2% in [6]. Besides, the growth in [7] was 103%; in assay [8], 99.9%; in assay [9], 106%; in assay [10], 97.5%.
Regarding `N#C/C(=C\c1cc(O)c(O)c(O)c1)C(N)=O`, the growth in [1] was 93.6%; in [2], 71.9%; in [3], 115%; in assay [4], 102%; in assay [5] it was 99.6%; in assay [6], 107%. The growth in assay [7] was 87.7%; in assay [8] it was 94%; in assay [9], 105%; in [10], 92.2%.
As to `N=c1c(C(=O)OCc2ccccc2)ncc(CCl)n1O`, the growth in assay [1] is 102%; in [2] it was 109%; in assay [3], 113%; in assay [4] it was 95.8%; in assay [5], 94.9%; in assay [6] it was 94.9%. Besides, the growth is 124% in [7], 104% in assay [8], 81.8% in assay [9] and 94.1% in assay [10].
Consider `c1cc2cccc3c4cccc5cccc(c(c1)c23)c54`, for which the growth is 115% in [1]; 110% in assay [2]; 119% in [3]; 94.4% in assay [4]; 106% in assay [5]; 101% in assay [6]. The growth in assay [7] is 118%; in [8], 99%; in [9] it was 125%; in assay [10] it was 106%.
Regarding `O=C(/C=C\c1ccc(O)cc1)c1ccccc1`, the growth in assay [1] is 101%; in [2], 99.2%; in assay [3] it was 82.7%; in assay [4], 92.4%; in [5] it was 110%; in assay [6], 90%. In addition, the growth was 110% in assay [7], 92.3% in assay [8], 98% in [9] and 72.8% in assay [10].
Take `Cc1cc(O)ccc1O`: the growth in assay [1] is 114%; in [2] it was 94.1%; in [3], 101%; in [4], 87.3%; in assay [5], 112%; in assay [6] it was 102%. Further, the growth in assay [7] was 129%; in [8], 95.5%; in [9], 99.5%; in [10], 96.4%.
Turning to `O=C(Nc1cc(-c2ccccc2)[nH]n1)c1ccc(Cl)cc1`, the growth in assay [1] is 77.6%; in assay [2], 61.1%; in [3], 92.6%; in [4] it was 114%; in assay [5], 32.4%; in assay [6], 74.2%. For the same compound, the growth was 71.2% in assay [7], 66.2% in [8], 77.9% in [9] and 64.4% in assay [10].
For the compound `Cc1ccc(C(O)C2CC2)cc1` (stereo not given), the growth in assay [1] is 113%; in assay [2] it was 98.6%; in assay [3], 101%; in [4], 105%; in [5] it was 102%; in [6] it was 108%. The growth in [7] is 97%; in assay [8] it was 96.7%; in [9], 89.5%; in [10] it was 109%.
As for `S=c1[nH]ccn1-c1ccccc1Cl`, the growth in assay [1] was 106%; in [2] it was 101%; in [3], 120%; in assay [4] it was 120%; in assay [5], 114%; in [6], 108%. The growth in [7] is 100%; in assay [8] it was 103%; in assay [9] it was 22.9%; in [10] it was 108%.
In the case of `O=C(O)[C@@H]1[C@H]2C[C@H]3c4[nH]c5ccccc5c4CCN3C[C@@H]2CC[C@@H]1O`, the growth is 106% in assay [1]; 129% in assay [2]; 66.1% in [3]; 108% in assay [4]; 111% in [5]; 107% in [6]. For the same compound, the growth in assay [7] was 99.2%; in assay [8], 108%; in assay [9], 105%; in [10] it was 91.5%.
`CN(C)c1ccc2nc3ccc(=N)cc-3sc2c1`: the growth in assay [1] is 86.7%; in [2] it was 20.1%; in assay [3], 8.19% (active); in assay [4], 11.5%; in assay [5] it was 70.7%; in assay [6] it was 54.2%. The growth in assay [7] is 86.1%; in assay [8], -11.3% (active); in assay [9] it was 13.9%; in assay [10], 24.7%.
Consider `c1ncc2[nH]cnc2n1`, for which the growth in assay [1] is 96.6%; in assay [2], 102%; in assay [3], 126%; in [4], 111%; in [5], 112%; in assay [6], 104%. Also, the growth in assay [7] was 116%; in assay [8] it was 98.3%; in assay [9] it was 87.1%; in assay [10] it was 97.9%.
Consider `c1cc[n+](C2c3ccccc3C([n+]3ccccc3)c3ccccc32)cc1` (stereo not given), for which the growth in assay [1] is 91.7%; in [2], 72.9%; in [3], 53.1%; in [4], 70.6%; in assay [5], 61.6%; in [6], 23%. For the same compound, the growth in assay [7] is 52%; in assay [8], 27.9%; in assay [9] it was 80.1%; in assay [10] it was 96%.
For the compound `CCCCC(O)c1ccccc1` (stereo not given), the growth is 108% in [1]; 94% in assay [2]; 102% in assay [3]; 116% in [4]; 107% in assay [5]; 98.6% in assay [6]. Moreover, the growth in assay [7] was 104%; in [8], 106%; in [9] it was 101%; in assay [10] it was 109%.
For `C=CCNC(=O)c1ccc(OC)cc1`, the growth was 124% in assay [1]; 105% in [2]; 117% in assay [3]; 104% in assay [4]; 111% in assay [5]; 126% in assay [6]. In addition, the growth in assay [7] was 115%; in [8], 100%; in [9], 97.6%; in [10], 100%.
As for `CC(=O)Nc1ccc(NC(C)=O)c2c1C(=O)c1ccccc1C2=O`, the growth in assay [1] was 96%; in assay [2] it was 91.4%; in assay [3], 86.1%; in assay [4], 59.7%; in [5], 108%; in assay [6] it was 95.9%. For the same compound, the growth in assay [7] was 99.8%; in assay [8] it was 92.3%; in assay [9], 110%; in assay [10], 101%.
On to `O=C1C[C@H](c2ccccc2)[C@H](c2ccccc2)C1`, for which the growth is 121% in [1]; 111% in assay [2]; 89.6% in [3]; 99.1% in [4]; 111% in assay [5]; 105% in [6]. The growth is 108% in assay [7], 103% in assay [8], 107% in [9] and 103% in assay [10].
Turning to `CN(C)C(=O)Oc1cccc([N+](C)(C)C)c1`, the growth was 113% in [1]; 104% in assay [2]; 131% in [3]; 91.1% in assay [4]; 114% in assay [5]; 106% in assay [6]. Moreover, the growth in assay [7] was 96.8%; in [8] it was 106%; in [9] it was 97.8%; in assay [10], 126%.
Regarding `C#CCSc1nnnn1-c1ccc(Br)c(C)c1`, the growth in [1] was 107%; in assay [2], 86.3%; in assay [3], 112%; in [4], 98.4%; in assay [5] it was 68.3%; in assay [6], 99.2%. Moreover, the growth in assay [7] is 103%; in assay [8] it was 89%; in [9], 83.5%; in assay [10], 94.8%.
Take `O=C(/C=C/C(=O)c1ccccc1)c1ccccc1`: the growth in [1] was 115%; in [2], 41.9%; in assay [3], 131%; in [4], 110%; in assay [5], 118%; in assay [6], 107%. In addition, the growth in assay [7] is 99%; in [8], 114%; in assay [9], 119%; in [10], 111%.
For the compound `O=C(CN1CCNCC1)N1CCOCC1`, the growth in assay [1] was 130%; in [2], 97.5%; in assay [3], 96.3%; in [4] it was 110%; in [5], 123%; in assay [6] it was 110%. The growth in [7] was 102%; in assay [8] it was 99.5%; in assay [9], 109%; in assay [10], 103%.
Turning to `O=[N+]([O-])c1ccc(Sc2ccncn2)c([N+](=O)[O-])c1`, the growth in [1] was 85.4%; in assay [2], 26.3%; in assay [3], 86.6%; in [4], 84.1%; in assay [5], 81.7%; in assay [6], 89%. Also, the growth was 113% in assay [7], 22.9% in assay [8], 64.7% in assay [9] and 8.79% (active) in [10].
With `O=C(Nc1cccc(NC(=O)Nc2cc(C(F)(F)F)ccc2Cl)c1)Nc1cc(C(F)(F)F)ccc1Cl`, the growth in assay [1] was 30.8%; in assay [2], 16.3%; in [3] it was 2.44% (active); in [4], 1.95% (active); in assay [5], 32%; in [6], 48.5%. Further, the growth in assay [7] was -23.9% (active); in [8], 34%; in assay [9], -4.1% (active); in assay [10], 21.6%.
Turning to `OCc1ccc(-c2ccc(-c3ccc(CO)s3)o2)s1`, the growth in [1] is 6.59% (active); in assay [2], -3.52% (active); in assay [3], 78.1%; in [4], 98.8%; in [5] it was 57%; in assay [6], 73.4%. Besides, the growth in assay [7] is 13.6%; in assay [8], 43.8%; in assay [9], 32.5%; in assay [10], 87.6%.
Consider `COC(=O)c1ccccc1N(C)C`, for which the growth was 108% in assay [1]; 81.4% in assay [2]; 101% in [3]; 112% in assay [4]; 118% in assay [5]; 107% in assay [6]. Further, the growth was 98.7% in [7], 115% in [8], 103% in assay [9] and 102% in assay [10].
For `Cc1cc2nc(CO)[nH]c2cc1C`, the growth was 104% in [1]; 111% in [2]; 144% in [3]; 109% in assay [4]; 89.8% in [5]; 88.7% in [6]. Also, the growth in [7] is 121%; in assay [8], 107%; in [9], 92%; in [10], 107%.
On to `CCN=c1cc2sc3cc(NCC)c(C)cc3nc-2cc1C`, for which the growth is -18.9% (active) in assay [1]; 11.8% in assay [2]; -30.9% (active) in [3]; 2.51% (active) in assay [4]; 74.7% in assay [5]; -11.3% (active) in assay [6]. Further, the growth is -72.4% (active) in [7], -9.62% (active) in assay [8], 6.74% (active) in assay [9] and 21.4% in [10].
Consider `COc1cc(C(=O)N/N=C/c2cccc([N+](=O)[O-])c2)cc(OC)c1OC`, for which the growth in assay [1] is 87.4%; in [2], 35.8%; in assay [3], 40.1%; in [4] it was 65.1%; in [5] it was 60%; in assay [6] it was 73.6%. In addition, the growth is 48.2% in [7], 66.2% in assay [8], 76.3% in assay [9] and 29.9% in [10].

Values taken from PubChem BioAssay (NCI).
